Assay [1] concerns Plasmodium falciparum Sir2 (PF13_0152, Sir2A). As to the kind of experiment: Plasmodium falciparum Sir2A binding compounds – biochemical, small-molecule microarray, 635 nm fluorescence, primary screen (AID 1098).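 Also: score merges spot fluorescence intensity with its signal-to-noise ratio.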 The note with it: fluorescence 635 nm, higher = more signal.
Assay [2] in a line: probe aDKK1 binding to arrayed compounds – biochemical, biotinylated probe, 635/667 nm fluorescence, primary screen (AID 1099).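 Also: score merges 667nm spot fluorescence with signal to noise across triplicate slides.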 To be noted: small-molecule microarray, higher = more signal.
Assay [3] is described as follows: probe aCHRDL2 binding to arrayed compounds – biochemical, biotinylated probe, 635/667 nm fluorescence, primary screen (AID 1100). To be noted: small-molecule microarray, higher = more signal.
Assay [4] can be described thus: change in splice reporter luminescence, either direction, cell-based, HEK293, spliceosome inhibition project, primary screen (AID 1101).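 Also: HEK293 cells carrying a splicing-competent luciferase reporter gene; test concentration not given here.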 To be noted: HEK293 splicing luciferase reporter, 24 h, higher = more signal, called active from +8 up or from −8 down. For orientation: In a reporter assay the amount or activity of a reporter protein is the signal.
Assay [5] concerns the target Fibroblast growth factor 10 (Homo sapiens) (UniProt O15520). As to the kind of experiment: compounds binding fibroblast growth factor 10 – biochemical, small-molecule microarray, 635 nm fluorescence, primary screen (AID 1102). The note with it: FGF10 binding, fluorescence 635 nm, higher = more signal.
Assay [6] deals with glycogen synthase kinase-3 (GSK3A per assay name; protocol says GSK3B). As to the kind of experiment: compounds binding glycogen synthase kinase-3 – biochemical, small-molecule microarray, 635 nm fluorescence, GSK3A, primary screen (AID 1103). Also: the record names both GSK3A and GSK3B. To be noted: fluorescence 635 nm, higher = more signal.
Assay [7] addresses Epidermal growth factor receptor (Homo sapiens) (UniProt P00533). As to the kind of experiment: compounds binding epidermal growth factor receptor – biochemical, small-molecule microarray, 635 nm fluorescence, primary screen (AID 1104).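 Also: score merges 667 nm emission intensity with spot signal to noise over triplicate slides.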 To be noted: EGFR binding, higher = more signal.
The target in assay [8] is Follistatin-related protein 3 (Homo sapiens) (UniProt O95633). As to the kind of experiment: compounds binding follistatin-related protein 3 – biochemical, small-molecule microarray, 635 nm fluorescence, primary screen (AID 1105).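 Also: score merges emission near 667 nm and signal to noise per printed spot across three slides.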 To be noted: FSTL3 binding, higher = more signal.
Assay [9] deals with Dickkopf-related protein 1 (Homo sapiens) (UniProt O94907). As to the kind of experiment: small molecules binding DKK1 protein – biochemical, small-molecule microarray, 635 nm fluorescence scan, primary screen (AID 1106).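 Also: score merges emission near 667 nm with signal to noise over three replicate slides.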 The note with it: higher = more signal.
In assay [10] the test system is Inhibin beta A chain (activin A). As to the kind of experiment: small molecules binding activin A – biochemical, small-molecule microarray, 635 nm fluorescence scan, primary screen (AID 1107).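 Also: mouse activin A protein probed at 4.33 µg/mL on printed slides; score merges bound-protein fluorescence near 667 nm with spot signal-to-noise.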 To be noted: INHBA, higher = more signal.
The subject of assay [11] is Human papillomavirus type 1a protein E7 (residues 44-93). As to the kind of experiment: small molecules binding HPV E7 44-93 – biochemical, small-molecule microarray, residues 44-93, 635 nm fluorescence, primary screen (AID 1108).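 Also: E7 fragment applied at 1 µg/mL in TBST for 1 h at 4 C; score combines spot fluorescence with its signal to noise ratio.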 The note with it: fluorescence 635 nm, higher = more signal.
A short description of assay [12]: hepatitis C replication reporter changes, two-sided – Huh7 cells, luciferase reporter, HCV replication inhibitor project, primary screen (AID 1109).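 Also: huh7 hepatoma cells harbouring a luciferase neomycin HCV replicon reporter; luciferase luminescence as measure of HCV replicon replication; test concentration not given here.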 To be noted: Huh7 HCV replicon luciferase reporter, 48 h; higher = more signal.
In assay [13] the target is Left-right determination factor 2 (Homo sapiens) (UniProt O00292). As to the kind of experiment: small molecules binding LEFTY2 protein – biochemical, small-molecule microarray, 635 nm fluorescence scan, primary screen (AID 1110). The note with it: higher = more signal.
In assay [14] the target is Calmodulin-1 (Homo sapiens) (UniProt P0DP23). As to the kind of experiment: small molecules binding calmodulin-1 with EGTA – biochemical, small-molecule microarray, Cy5-labelled CALM1, profiling panel (AID 1111).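 Also: labelled calmodulin applied in Tris saline Tween buffer holding calcium plus EGTA and DTT.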 The note with it: Cy5-CALM1 binding fluorescence, higher = more signal.
The target is the same in assay [15]. As to the kind of experiment: small molecules binding Ca-loaded calmodulin-1 – biochemical, small-molecule microarray, Cy5-labelled CALM1, plus calcium, artefact control for SMM control-protein annotation, profiling panel (AID 1112).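 Also: score merges spot fluorescence with signal to noise from triplicate slides.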 To be noted: Cy5-CALM1 binding fluorescence, higher = more signal.
Assay [16] in a line: probe aWnt5a binding to arrayed compounds – biochemical, biotinylated probe, 635/667 nm fluorescence, primary screen (AID 1113).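 Also: score merges 667 nm fluorescence intensity with signal-to-noise per printed feature.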 To be noted: small-molecule microarray, higher = more signal.
A short description of assay [17]: probe aShh binding to arrayed compounds – biochemical, biotinylated probe, 635/667 nm fluorescence, primary screen (AID 1114).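 Also: probe is biotin-labelled aShh protein from a stem cell growth factor screen; measures binding of labelled protein to compounds printed on the slide; score merges feature fluorescence at 667 nm with signal-to-noise.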 To be noted: small-molecule microarray, higher = more signal.
Assay [18] in a line: probe aNog binding to arrayed compounds – biochemical, biotinylated probe, 635/667 nm fluorescence, primary screen (AID 1115).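 Also: probe is biotinylated aNog protein used at 0.15 µg/mL for 1 h at 4 C; z-score combines 667 nm fluorescence of each spot with its signal to noise.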 The note with it: small-molecule microarray, higher = more signal.
The target in assay [19] is Torsin-1A-interacting protein 1 (Homo sapiens) (UniProt Q5JTV8). As to the kind of experiment: compound microarray binding of lysate hLAP1 – cell lysate, small-molecule microarray, COS7 lysate, 635/667 nm fluorescence, primary screen (AID 1116). The note with it: 635 nm fluorescence, higher = more signal.
Assay [20] deals with Alpha-bungarotoxin (Bungarus multicinctus) (UniProt P60615). As to the kind of experiment: compounds binding labelled alpha-BTX control protein – biochemical, small-molecule microarray, Alexa647 label, 635/667 nm fluorescence, artefact control for SMM control protein annotation, profiling panel (AID 1117). The note with it: alpha-BTX-A647 binding fluorescence, higher = more signal.

The structures appear in SMILES notation. The source made the active and inactive calls.

Chain of Follistatin-related protein 3 (Homo sapiens) (O95633 whole entry, looked up): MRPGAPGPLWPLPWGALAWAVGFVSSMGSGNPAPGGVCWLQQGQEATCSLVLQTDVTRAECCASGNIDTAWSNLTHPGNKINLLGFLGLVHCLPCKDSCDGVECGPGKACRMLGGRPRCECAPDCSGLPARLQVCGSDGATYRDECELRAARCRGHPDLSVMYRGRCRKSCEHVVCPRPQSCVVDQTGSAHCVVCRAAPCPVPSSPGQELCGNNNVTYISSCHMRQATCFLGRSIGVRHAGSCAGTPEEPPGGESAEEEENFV
Chain of Dickkopf-related protein 1 (Homo sapiens) (O94907 whole entry, looked up): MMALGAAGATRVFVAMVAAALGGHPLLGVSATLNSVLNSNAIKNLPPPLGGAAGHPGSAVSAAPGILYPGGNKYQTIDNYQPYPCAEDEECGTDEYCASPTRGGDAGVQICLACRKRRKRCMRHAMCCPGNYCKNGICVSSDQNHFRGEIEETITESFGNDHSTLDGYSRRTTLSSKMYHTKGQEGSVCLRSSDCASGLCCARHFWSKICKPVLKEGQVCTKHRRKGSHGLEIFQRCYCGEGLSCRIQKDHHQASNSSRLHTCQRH
Chain of Torsin-1A-interacting protein 1 (Homo sapiens) (Q5JTV8 whole entry, looked up): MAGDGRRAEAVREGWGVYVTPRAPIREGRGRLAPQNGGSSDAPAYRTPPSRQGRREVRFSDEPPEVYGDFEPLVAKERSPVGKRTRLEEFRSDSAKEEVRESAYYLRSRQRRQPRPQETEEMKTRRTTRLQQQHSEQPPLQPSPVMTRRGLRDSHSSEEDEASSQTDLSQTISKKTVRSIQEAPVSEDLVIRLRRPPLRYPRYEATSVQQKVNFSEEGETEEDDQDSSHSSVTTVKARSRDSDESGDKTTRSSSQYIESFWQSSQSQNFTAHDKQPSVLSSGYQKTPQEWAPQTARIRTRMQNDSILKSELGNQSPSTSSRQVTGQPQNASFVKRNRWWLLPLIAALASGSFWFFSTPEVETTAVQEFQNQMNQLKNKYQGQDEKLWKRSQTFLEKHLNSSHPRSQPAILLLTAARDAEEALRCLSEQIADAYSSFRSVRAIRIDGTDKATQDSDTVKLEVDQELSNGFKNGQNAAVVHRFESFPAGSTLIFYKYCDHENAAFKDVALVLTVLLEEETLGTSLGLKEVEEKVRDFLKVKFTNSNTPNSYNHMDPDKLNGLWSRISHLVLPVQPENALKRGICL
Chain of Epidermal growth factor receptor (Homo sapiens) (P00533 whole entry, looked up): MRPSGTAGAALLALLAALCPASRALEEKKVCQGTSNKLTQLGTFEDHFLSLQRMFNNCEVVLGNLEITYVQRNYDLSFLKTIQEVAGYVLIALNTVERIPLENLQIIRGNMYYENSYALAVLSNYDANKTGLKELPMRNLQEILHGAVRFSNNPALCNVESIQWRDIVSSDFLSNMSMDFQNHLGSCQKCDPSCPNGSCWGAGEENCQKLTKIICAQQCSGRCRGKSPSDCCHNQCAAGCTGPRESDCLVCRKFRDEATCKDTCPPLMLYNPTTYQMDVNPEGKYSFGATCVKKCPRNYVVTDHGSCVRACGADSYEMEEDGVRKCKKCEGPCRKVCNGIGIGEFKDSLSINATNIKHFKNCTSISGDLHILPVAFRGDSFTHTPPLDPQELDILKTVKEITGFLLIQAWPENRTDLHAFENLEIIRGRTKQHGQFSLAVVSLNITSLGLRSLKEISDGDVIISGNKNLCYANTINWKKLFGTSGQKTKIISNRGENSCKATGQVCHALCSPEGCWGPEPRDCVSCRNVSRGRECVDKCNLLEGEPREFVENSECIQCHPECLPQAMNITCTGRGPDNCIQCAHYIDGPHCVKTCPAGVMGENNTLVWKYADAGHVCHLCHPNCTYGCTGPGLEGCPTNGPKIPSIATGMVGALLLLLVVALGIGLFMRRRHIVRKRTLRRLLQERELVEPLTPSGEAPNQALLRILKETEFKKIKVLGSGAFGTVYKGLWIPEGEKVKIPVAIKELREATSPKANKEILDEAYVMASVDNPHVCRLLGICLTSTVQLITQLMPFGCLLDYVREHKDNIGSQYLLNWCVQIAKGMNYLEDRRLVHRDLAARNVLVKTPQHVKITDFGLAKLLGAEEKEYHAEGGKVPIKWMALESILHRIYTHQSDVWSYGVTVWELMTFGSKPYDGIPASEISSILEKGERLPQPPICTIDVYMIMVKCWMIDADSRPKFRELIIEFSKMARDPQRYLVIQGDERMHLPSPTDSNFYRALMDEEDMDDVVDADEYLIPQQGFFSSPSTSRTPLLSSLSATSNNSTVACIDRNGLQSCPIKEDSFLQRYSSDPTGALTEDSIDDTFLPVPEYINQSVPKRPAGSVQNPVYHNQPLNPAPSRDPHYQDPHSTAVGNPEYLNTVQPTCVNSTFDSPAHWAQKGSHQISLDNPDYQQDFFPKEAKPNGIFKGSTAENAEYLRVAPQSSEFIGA
Chain of Left-right determination factor 2 (Homo sapiens) (O00292 whole entry, looked up): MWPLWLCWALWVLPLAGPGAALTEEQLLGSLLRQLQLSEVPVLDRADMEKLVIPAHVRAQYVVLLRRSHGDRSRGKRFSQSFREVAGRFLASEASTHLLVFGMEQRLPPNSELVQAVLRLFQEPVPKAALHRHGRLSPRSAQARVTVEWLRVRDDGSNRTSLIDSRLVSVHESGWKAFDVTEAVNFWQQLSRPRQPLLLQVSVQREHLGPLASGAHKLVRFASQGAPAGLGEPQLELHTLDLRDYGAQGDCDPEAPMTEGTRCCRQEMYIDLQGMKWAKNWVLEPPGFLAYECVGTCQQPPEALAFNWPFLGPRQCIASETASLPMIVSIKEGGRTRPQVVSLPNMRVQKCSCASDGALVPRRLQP
Chain of Alpha-bungarotoxin (Bungarus multicinctus) (P60615 whole entry, looked up): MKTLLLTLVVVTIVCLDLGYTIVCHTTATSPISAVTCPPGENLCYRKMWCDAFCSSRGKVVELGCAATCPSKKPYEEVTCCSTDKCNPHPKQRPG
Chain of Fibroblast growth factor 10 (Homo sapiens) (O15520 whole entry, looked up): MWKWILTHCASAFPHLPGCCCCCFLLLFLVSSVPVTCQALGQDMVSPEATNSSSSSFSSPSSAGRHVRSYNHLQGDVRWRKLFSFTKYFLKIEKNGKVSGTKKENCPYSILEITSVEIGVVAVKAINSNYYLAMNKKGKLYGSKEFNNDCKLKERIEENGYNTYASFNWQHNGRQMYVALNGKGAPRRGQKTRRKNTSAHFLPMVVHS

`O=C1NC(=O)C2C1C=CC(C(O)c1cccc3ccccc13)N2Nc1ccccn1` (stereo not given): the composite z-score in assay [1] worked out at 0.621; in assay [2] it was 0.103; in [3], 0.15; in [5] it was 0.522; in assay [6], 0.233; in assay [7] it was 0.688. Further, the composite z-score is 0.857 in [8]; 0.31 in assay [9]; 0.924 in [10]; 0.355 in assay [11]; 0.326 in [13]; -0.168 in assay [14]. Moreover, the composite z-score in [15] is -0.477; in assay [16], -0.034; in assay [17], 0.401; in assay [18] it was 0.116; in assay [19], 0.594; in assay [20] it was 0.307. The results for the z-score in assay [4] and in assay [12] were 1.03 (inactive) and 0.496, respectively.

`CCOC(=O)[C@H]1C/C=C/C[C@H](C(=O)OCC)C(=O)O[C@H]2[C@@H](OC)O[C@H](CO)[C@@H](OC(=O)Nc3ccc(C#N)cc3)[C@@H]2OC1=O`: the composite z-score in assay [1] is 0.859; in [2] it was -0.114; in assay [3], 0.0682; in assay [5] it was 0.322; in assay [6], -0.0841; in assay [7], -0.226. Also, the composite z-score is 0.413 in assay [8]; -0.255 in [9]; 0.189 in assay [10]; -0.324 in [11]; -0.0147 in [13]; 0.917 in [14]. In addition, the composite z-score is 0.148 in assay [15]; -0.124 in [16]; 0.0062 in assay [17]; -0.113 in [18]; 1.63 in assay [19]; -0.253 in [20]. Further, the z-score was -2.6 (inactive) in assay [4] and -3.6 in [12].

Take `COC(=O)[C@@]1(Cc2ccc(F)cc2)[C@H]2c3cc(C(=O)N4CCCC4)n(Cc4cc(C)n(C)n4)c3C[C@H]2CN1C(=O)c1ccccc1`: the composite z-score is 0.89 in assay [1]; 1.01 in assay [2]; 1.4 in assay [3]; 0.533 in assay [5]; 0.775 in assay [6]; -0.144 in [7]. The composite z-score was -0.261 in assay [8]; -0.449 in [9]; 1.28 in assay [10]; 0.95 in [11]; -0.857 in [13]; 2.36 in assay [14]. Moreover, the composite z-score in assay [15] turned out to be 1.38; in [16], 0.143; in assay [17], 0.356; in [18], 2.16; in assay [19], 3.13; in assay [20], 0.251. Also, the z-score in [4] was -3.14 (inactive); in [12], -1.17.

For `CCCCN1CC=CC23O[C@@H]4/C=C\CCC(C)OC(=O)C4[C@H]2C(=O)N(CCCCCO)[C@@H]3C1=O` (stereo not given in full), the composite z-score in assay [1] was 0.0665; in [2], -0.267; in assay [3] it was 0.421; in assay [5] it was -1.28; in assay [6], -0.577; in assay [7] it was -0.762. Also, the composite z-score is -0.668 in [8]; -1.41 in assay [9]; -0.323 in assay [10]; 0.15 in [11]; -1.39 in assay [13]; -0.78 in [14]. Besides, the composite z-score in assay [15] was 0.0481; in [16], -0.191; in assay [17] it was -0.214; in assay [18], -0.21; in assay [19], 1.27; in assay [20], -1.14. For the same compound, the results for the z-score in assay [4] and in assay [12] were -0.259 (inactive) and -0.275, respectively.

On to `N#Cc1ccc(NN2C(C(O)c3c(F)cccc3Cl)C=CC3C(=O)N(c4ccccc4)C(=O)C32)cc1` (stereo not given), for which the composite z-score in assay [1] is 1.08; in assay [2] it was 1.42; in [3], 1.19; in assay [5], 0.922; in assay [6] it was 0.943; in assay [7], 0.143. The composite z-score came to 1.12 in assay [8]; 0.125 in [9]; 0.5 in assay [10]; 1.47 in assay [11]; 0.21 in assay [13]; 2.51 in assay [14]. In addition, the composite z-score was 1.07 in assay [15]; 0.0724 in assay [16]; -0.195 in assay [17]; 1.65 in assay [18]; 2.65 in [19]; 1.59 in assay [20]. Also, the figures for the z-score in [4] and in assay [12] were 0.615 (inactive) and -0.57, respectively.

With `CC(C)c1ccc(NN2C(C(O)C(c3ccccc3)c3ccccc3)C=CC3C(=O)N(c4ccccc4)C(=O)C32)cc1` (stereo not given), the composite z-score is 1.08 in assay [1]; 0.517 in [2]; 0.344 in assay [3]; 1.31 in assay [5]; 1.26 in assay [6]; 0.438 in [7]. In addition, the composite z-score in assay [8] was 1.06; in assay [9] it was 0.238; in assay [10], 0.203; in assay [11] it was 1.42; in assay [13], 0.219; in assay [14], 1.27. The composite z-score in assay [15] was -0.147; in assay [16] it was 0.0279; in [17], 0.171; in assay [18] it was 1.46; in [19], 0.954; in [20], 1.74. Further, the z-score in assay [4] was 0.304 (inactive); in [12] it was -0.276.
